Measured values: PubChem BioAssay (NCI)
Several values for one entry are separate records, joined by “and”; a condition that tells them apart may be missing. Equal values may be shown once. About 79,000 compounds went through this panel and 15% of them were active in at least one assay; those are over-represented in the sample as a whole. More than one record can exist for a structure, and the calls need not agree. Activity calls are given as the source filed them. Rule as the data show it: active = growth inhibition above about 70%; inactive = the rest.

How the values were obtained:
[1] = NCI Yeast Anticancer Drug Screen. Data for the wt1 strain (AID 149);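 also: 0% = growth of vehicle-treated wt1 cultures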; settings: S. cerevisiae wt1 strain (SPY 50644) growth inhibition, stronger effect = higher value
Procedure, shortened: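 Each compound is tested on wt1 yeast and the loss of growth versus vehicle gives the inhibition value.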

[2] = NCI Yeast Anticancer Drug Screen. Data for the rad50EPP+ strain (AID 151);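 also: 0% = growth of vehicle-treated control cultures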; settings: S. cerevisiae rad50 mutant strain, stronger effect = higher value
Procedure, shortened: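 Strain rad50EPP+; compound exposure; % growth inhibition vs vehicle.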

[3] = NCI Yeast Anticancer Drug Screen. Data for the mgt1 strain (AID 153); settings: S. cerevisiae mgt1 mutant growth inhibition, stronger effect = higher value
Procedure, shortened: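 Read-out: yeast growth inhibition vs vehicle control. Strain mgt1, drawn from a panel altered in DNA damage repair or cell cycle control.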

[4] = NCI Yeast Anticancer Drug Screen. Data for the rad50 strain (AID 155);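 also: 0% = growth of vehicle-only cultures of the same strain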; settings: S. cerevisiae rad50 strain growth inhibition, stronger effect = higher value
Procedure, shortened: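 Vehicle-treated cultures provide the reference for the growth inhibition reported for compound-exposed, repair-deficient yeast.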

[5] = NCI Yeast Anticancer Drug Screen. Data for the mec2-1 strain (AID 157); settings: S. cerevisiae mec2-1 strain, stronger effect = higher value
Procedure, shortened: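 Cells of the genetically defined mec2-1 yeast strain are incubated with test compound. Inhibition of growth is calculated against vehicle-treated controls.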

[6] = NCI Yeast Anticancer Drug Screen. Data for the rad14 strain (AID 159);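 also: 0% = growth of vehicle-treated control cultures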; settings: S. cerevisiae rad14 strain growth inhibition, stronger effect = higher value
Procedure, shortened: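 Inhibition of growth is reported for a repair-deficient yeast mutant following compound treatment, calculated relative to cultures that received vehicle.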

[7] = NCI Yeast Anticancer Drug Screen. Data for the sgs1 mgt1 strain (AID 161);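 also: 0% = growth of cultures given vehicle only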; settings: S. cerevisiae sgs1 mgt1 strain, stronger effect = higher value
Procedure, shortened: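 Read-out: growth inhibition vs vehicle controls. Cells: mutant yeast strain deficient in DNA damage repair.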

[8] = NCI Yeast Anticancer Drug Screen. Data for the CLN2oe strain (AID 163);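 also: 0% = growth of vehicle-only control cultures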; settings: S. cerevisiae CLN2oe strain, stronger effect = higher value
Procedure, shortened: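 Strain altered in cell-cycle control, incubated with compound; growth compared to solvent-treated controls.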

[9] = NCI Yeast Anticancer Drug Screen. Data for the cln2 rad14 strain (AID 165);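 also: 0% = growth equal to vehicle treated cultures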; settings: S. cerevisiae cln2 rad14 strain, stronger effect = higher value
Procedure, shortened: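 The screen exposed genetically defined yeast (cln2 rad14) to test compounds and scored growth inhibition relative to vehicle-treated controls.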

[10] = NCI Yeast Anticancer Drug Screen. Data for the bub3 strain (AID 167); settings: S. cerevisiae bub3 mutant strain, stronger effect = higher value
Procedure, shortened: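 Mutant yeast screening strain plus compound; vehicle-treated cultures serve as the 0% inhibition reference.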

[11] = NCI Yeast Anticancer Drug Screen. Data for the wt2 strain (AID 169); settings: S. cerevisiae wt2 strain growth inhibition, stronger effect = higher value
Procedure, shortened: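 Steps: yeast strain treated with compound; growth recorded; inhibition calculated relative to cultures given vehicle alone.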

[12] = NCI Yeast Anticancer Drug Screen. Data for the mlh1 strain (AID 171);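 also: 0% = growth of vehicle-treated control cultures of the same strain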; settings: S. cerevisiae mlh1 strain growth inhibition, stronger effect = higher value
Procedure, shortened: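 Yeast screen: mutant strain plus compound, growth scored against vehicle control wells.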

[13] = NCI Yeast Anticancer Drug Screen. Data for the sgs1 strain (AID 173);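 also: 0% = growth of vehicle-only control cultures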; settings: S. cerevisiae sgs1 mutant, stronger effect = higher value
Procedure, shortened: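 Inhibition of yeast growth served as the measure. The mutant strain was treated with each compound, and growth was normalised to cultures receiving vehicle alone.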

[14] = NCI Yeast Anticancer Drug Screen. Data for the mlh1 rad18 strain (AID 175); settings: S. cerevisiae mlh1 rad18 strain growth inhibition, stronger effect = higher value
Procedure, shortened: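 Compound-treated yeast growth, normalised to vehicle controls. Strain bears defined DNA repair mutations.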

[15] = NCI Yeast Anticancer Drug Screen. Data for the rad18 strain (AID 177); settings: S. cerevisiae rad18 mutant growth inhibition, stronger effect = higher value
Procedure, shortened: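 Inhibition values reflect reduced yeast growth compared with vehicle-treated controls, using a strain engineered with a DNA damage repair defect.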

[16] = NCI Yeast Anticancer Drug Screen. Data for the rad52 strain (AID 147);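 also: 0% = growth of vehicle-treated control cultures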; settings: S. cerevisiae rad52 mutant growth inhibition, stronger effect = higher value
Procedure, shortened: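 Genetically altered yeast (DNA damage repair defect) treated with compound; inhibition calculated relative to vehicle.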

[17] = at 5.0 µM (retest, dose inferred, filed as 0.5)
[18] = at 50.0 µM (retest, dose inferred, filed as 5.0)

Measured: growth inhibition

NCCNCCNc1ccc(NCCNCCN)c2c1C(=O)c1c(O)ccc(O)c1C2=O
inactive: [1]; at 1.2 µM -49% | [1]; at 3.7 µM -2% | [1]; at 11.0 µM -4% | [1]; at 33.0 µM 0% | [1]; at 100.0 µM 12% | [2]; at 1.2 µM 9% | [2]; at 3.7 µM 36% | [2]; at 11.0 µM 69% | [2]; at 100.0 µM 69% | [3]; at 1.2 µM -2% | [3]; at 3.7 µM 0% | [3]; at 11.0 µM 1% | [3]; at 33.0 µM 7% | [3]; at 100.0 µM 19% | [4]; at 1.2 µM 17% | [4]; at 3.7 µM 49% | [4]; [17] 20% | [4]; [18] 66% | [5]; at 1.2 µM 27% | [5]; at 3.7 µM 1% | [5]; [17] 0% | [5]; at 11.0 µM -7% | [5]; at 33.0 µM 11% | [5]; [18] 45% | [5]; at 50.0 µM 0.2% | [5]; at 100.0 µM 31% | [6]; at 1.2 µM -4% | [6]; at 3.7 µM -2% | [6]; at 11.0 µM 0% | [6]; at 33.0 µM 5% | [6]; at 100.0 µM 15% | [7]; [17] -6% | [7]; [18] 8% | [7]; at 50.0 µM 15.1% | [8]; at 1.2 µM -10% | [8]; at 3.7 µM -7% | [8]; at 11.0 µM -10% | [8]; at 33.0 µM -9% | [8]; at 100.0 µM 40% | [9]; [17] 32% | [9]; [18] 34% | [9]; at 50.0 µM 7% | [10]; at 1.2 µM -4% | [10]; at 3.7 µM -11% | [10]; [17] 20% | [10]; at 11.0 µM -10% | [10]; at 33.0 µM -8% | [10]; [18] -1% | [10]; at 50.0 µM -1.95% | [10]; at 100.0 µM 20% | [11]; at 1.2 µM -3% | [11]; at 3.7 µM -3% | [11]; at 11.0 µM -3% | [11]; at 33.0 µM 14% | [11]; at 100.0 µM 53% | [12]; at 1.2 µM 0% | [12]; at 3.7 µM -2% | [12]; at 11.0 µM -1% | [12]; at 33.0 µM -1% | [12]; at 100.0 µM 16% | [13]; at 1.2 µM 1% | [13]; at 3.7 µM 4% | [13]; at 11.0 µM 2% | [13]; at 33.0 µM 13% | [13]; at 100.0 µM 25% | [14]; [17] 11% | [14]; [18] 0% | [14]; at 50.0 µM 16.5% | [15]; at 1.2 µM 4% | [15]; at 3.7 µM 2% | [15]; at 11.0 µM 9% | [15]; at 33.0 µM 22% | [15]; at 100.0 µM 48%
active: [2]; at 33.0 µM 84% | [4]; at 11.0 µM 82% | [4]; at 33.0 µM 88% | [4]; at 50.0 µM 87.7% | [4]; at 100.0 µM 84%

C=C1C(=O)OC2CC1C(OC(C)=O)C/C(C)=C/CC/C(C)=C\CCC2(C)O (stereo not drawn)
inactive: [16]; at 1.2 µM -5% | [16]; at 3.7 µM 1% | [16]; at 11.0 µM 15% | [16]; at 33.0 µM 33% | [2]; at 1.2 µM 15% | [2]; at 3.7 µM 42% | [2]; at 11.0 µM 40% | [2]; at 33.0 µM 31% | [2]; at 100.0 µM 18% | [3]; at 1.2 µM -14% | [3]; at 3.7 µM 3% | [3]; at 11.0 µM 13% | [3]; at 33.0 µM 28% | [4]; at 1.2 µM -3% | [4]; at 3.7 µM 9% | [4]; at 11.0 µM 17% | [4]; at 33.0 µM 40% | [5]; at 1.2 µM 11% | [5]; at 3.7 µM 17% | [5]; at 11.0 µM 23% | [5]; at 33.0 µM 37% | [6]; at 1.2 µM 5% | [6]; at 3.7 µM 17% | [6]; at 11.0 µM 31% | [6]; at 33.0 µM 44% | [8]; at 1.2 µM -17% | [8]; at 3.7 µM 9% | [8]; at 11.0 µM 20% | [8]; at 33.0 µM 13% | [9]; [17] 6% and 31% | [10]; at 1.2 µM 6% | [10]; at 3.7 µM -8% | [10]; at 11.0 µM 4% | [10]; at 33.0 µM 24% | [11]; at 1.2 µM -2% | [11]; at 3.7 µM -4% | [11]; at 11.0 µM 12% | [11]; at 33.0 µM 17% | [12]; at 1.2 µM -5% | [12]; at 3.7 µM 19% | [12]; at 11.0 µM 28% | [12]; at 33.0 µM 51% | [13]; at 1.2 µM 13% | [13]; at 3.7 µM 27% | [13]; at 11.0 µM 40% | [13]; at 33.0 µM 55% | [15]; at 1.2 µM -15% | [15]; at 3.7 µM 1% | [15]; at 11.0 µM 15% | [15]; at 33.0 µM 49%
active: [16]; at 100.0 µM 88% | [3]; at 100.0 µM 80% | [4]; at 50.0 µM 81.5% and 88.8% | [4]; at 100.0 µM 86% | [5]; [18] 79% and 99% | [5]; at 50.0 µM 81.7% and 91.2% | [5]; at 100.0 µM 89% | [6]; at 100.0 µM 87% | [8]; at 100.0 µM 85% | [9]; at 50.0 µM 78.8% and 89.3% | [10]; [18] 85% and 99% | [10]; at 50.0 µM 84.5% and 90.7% | [10]; at 100.0 µM 85% | [11]; at 100.0 µM 93% | [12]; at 100.0 µM 89% | [13]; at 100.0 µM 90% | [14]; [18] 97% | [14]; at 50.0 µM 85.5% and 86.8% | [15]; at 100.0 µM 91%
18% (inactive) and 82% (active): [5]; [17]
36% (inactive) and 90% (active): [10]; [17]
63% (inactive) and 98% (active): [4]; [18]
51% (inactive) and 97% (active): [9]; [18]
60% (inactive) and 95% (active): [14]; [17]
24% (inactive) and 85% (active): [4]; [17]
